Inconclusive results are not listed. Active and inactive are the calls of the source. The call rests on the fitted dose curve; in most records, active means well fitted curve in the direction sought with a large enough effect; inconclusive means small, poorly fitted or top-dose-only effect, or another doubt; inactive means no such curve, though single readings can be large; an effect the other way counts as inactive or inconclusive.
Tests used:
[1] = Quantitative High-Throughput drug screen in 47 multiple myeloma cell lines against the NCATS MIPE library collection: KHM11_PLB cell viability assay (AID 1918962); further: nearly all actives have a fitted effect of over 35% in size
Procedure, shortened: (§1)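 qHTS of the MIPE 4.0 collection: 500 myeloma cells/well, 48 h drug exposure at 37C in 5% CO2, then CellTiter-Glo for 5 min at room temperature before luminescence reading.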

[2] = Quantitative High-Throughput drug screen in 47 multiple myeloma cell lines against the NCATS MIPE library collection: JIM3_ECACC cell viability assay (AID 1918963; further: nearly all actives have a fitted effect of over 35% in size)
Procedure, shortened: as §1

[3] = Quantitative High-Throughput drug screen in 47 multiple myeloma cell lines against the NCATS MIPE library collection: JIM1_ECACC cell viability assay (AID 1918964)
Procedure, shortened: (§2)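 Relative luminescence from CellTiter-Glo served as the viability signal, referenced to DMSO-treated (100%) and cell-free medium (0%) controls. Treatment lasted 48 hours at 37C with 500 cells per well.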

[4] = Quantitative High-Throughput drug screen in 47 multiple myeloma cell lines against the NCATS MIPE library collection: INA6_PLB cell viability assay (AID 1918965; further: nearly all actives have a fitted effect of over 55% in size)
Procedure, shortened: (§3)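 Luminescent ATP measurement with CellTiter-Glo gives viability, scaled between DMSO-only wells (100%) and media-only wells (0%). Cells, 500 per well, faced library compounds for 48 hours at 37C.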

[5] = Quantitative High-Throughput drug screen in 47 multiple myeloma cell lines against the NCATS MIPE library collection: JJN3_DSMZ cell viability assay (AID 1918966; further: nearly all actives have a fitted effect of over 50% in size)
Procedure, shortened: as §2

[6] = Quantitative High-Throughput drug screen in 47 multiple myeloma cell lines against the NCATS MIPE library collection: H1112_PLB cell viability assay (AID 1918967; further: nearly all actives have a fitted effect of over 30% in size)
Procedure, shortened: as §2

[7] = Quantitative High-Throughput drug screen in 47 multiple myeloma cell lines against the NCATS MIPE library collection: KMS27_JCRB cell viability assay (AID 1918970); further: nearly all actives have a fitted effect of over 30% in size
Procedure, shortened: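 CellTiter-Glo luminescence after 48 h drug exposure at 37 °C; 500 cells/well, 1536-well format, pin-tool compound addition; DMSO = 100%, media-only = 0% viability.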

[8] = Quantitative High-Throughput drug screen in 47 multiple myeloma cell lines against the NCATS MIPE library collection: KMS12BM_JCRB cell viability assay (AID 1918971); further: nearly all actives have a fitted effect of over 35% in size
Procedure, shortened: (§4)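 Steps: seed 500 cells per well; pin-transfer MIPE 4.0 library; incubate 48 h at 37C, 5% CO2, humidified; add CellTiter-Glo, 5 min room temperature; read luminescence.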

[9] = Quantitative High-Throughput drug screen in 47 multiple myeloma cell lines against the NCATS MIPE library collection: KMS12PE_JCRB cell viability assay (AID 1918972); further: nearly all actives have a fitted effect of over 30% in size
Procedure, shortened: as §3

[10] = Quantitative High-Throughput drug screen in 47 multiple myeloma cell lines against the NCATS MIPE library collection: KMS20_JCRB cell viability assay (AID 1918973); further: nearly all actives have a fitted effect of over 45% in size
Procedure, shortened: as §2

[11] = Quantitative High-Throughput drug screen in 47 multiple myeloma cell lines against the NCATS MIPE library collection: KMS26_JCRB cell viability assay (AID 1918975); further: nearly all actives have a fitted effect of over 45% in size
Procedure, shortened: as §4

[12] = Quantitative High-Throughput drug screen in 47 multiple myeloma cell lines against the NCATS MIPE library collection: MMM1_PLB cell viability assay (AID 1918976); further: nearly all actives have a fitted effect of over 35% in size
Procedure, shortened: (§5)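 qHTS format: cells plated (500/well), pin-dosed with MIPE 4.0 compounds, kept 48 h at 37 °C. Readout was CellTiter-Glo luminescence, median RLU.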

[13] = Quantitative High-Throughput drug screen in 47 multiple myeloma cell lines against the NCATS MIPE library collection: MOLP8_DSMZ cell viability assay (AID 1918977); further: nearly all actives have a fitted effect of over 45% in size
Procedure, shortened: as §5

[14] = Quantitative High-Throughput drug screen in 47 multiple myeloma cell lines against the NCATS MIPE library collection: NCIH929_DSMZ cell viability assay (AID 1918978); further: nearly all actives have a fitted effect of over 35% in size
Procedure, shortened: as §5

[15] = Quantitative High-Throughput drug screen in 47 multiple myeloma cell lines against the NCATS MIPE library collection: OCIMY1_PLB cell viability assay (AID 1918979); further: nearly all actives have a fitted effect of over 35% in size
Procedure, shortened: as §5

[16] = Quantitative High-Throughput drug screen in 47 multiple myeloma cell lines against the NCATS MIPE library collection: MM1R_ATCC cell viability assay (AID 1918981); further: nearly all actives have a fitted effect of over 35% in size
Procedure, shortened: as §5

[17] = Quantitative High-Throughput drug screen in 47 multiple myeloma cell lines against the NCATS MIPE library collection: LP1_DSMZ cell viability assay (AID 1918982); further: nearly all actives have a fitted effect of over 35% in size
Procedure, shortened: as §5

[18] = Quantitative High-Throughput drug screen in 47 multiple myeloma cell lines against the NCATS MIPE library collection: Karpas25_ECACC cell viability assay (AID 1918968; further: nearly all actives have a fitted effect of over 35% in size)
Procedure, shortened: as §2

[19] = Quantitative High-Throughput drug screen in 47 multiple myeloma cell lines against the NCATS MIPE library collection: KMS21BM_JCRB cell viability assay (AID 1918974); conditions: ATP luminescence, 48 h; viability: at 45.8 µM (top of the series) unless noted
Procedure, shortened: as §2

[20] = Quantitative High-Throughput drug screen in 47 multiple myeloma cell lines against the NCATS MIPE library collection: MM1S_ATCC cell viability assay (AID 1918980); further: nearly all actives have a fitted effect of over 45% in size
Procedure, shortened: as §5

Measured: Potency
Potency means the concentration at half of the fitted maximal effect.

CN1C2CCC1CC(OC(=O)C(CO)c1ccccc1)C2 (stereo unspecified)
not listed: [18] | [19] | [20]
inactive: all other assays above

O=C(c1ccc(F)cc1)C1CCN(CCn2c(=O)[nH]c3ccccc3c2=O)CC1
active: [4] 20.9 µM
not listed: [5] | [6] | [10] | [12] | [13] | [18] | [19] | [20]
inactive: all other assays above

CC1COc2c(N3CCN(C)CC3)c(F)cc3c(=O)c(C(=O)O)cn1c23 (stereo unspecified)
active: [7] 18.7 µM | [19] 5.26 µM | [12] 11.8 µM
not listed: [4] | [6] | [9] | [10] | [20]
inactive: all other assays above

CCOC(=O)C(C)(C)Oc1ccc(Cl)cc1
active: [18] 0.662 µM | [12] 7.43 µM
not listed: [3] | [6] | [8] | [11] | [16] | [19] | [20]
inactive: all other assays above

Cc1ccccc1N1C(=O)c2cc(S(N)(=O)=O)c(Cl)cc2NC1C (stereo unspecified)
active: [5] 4.69 µM
not listed: [3] | [4] | [6] | [7] | [9] | [12] | [13] | [19]
inactive: all other assays above

CC#C[C@]1(O)CC[C@H]2[C@@H]3CCC4=CC(=O)CCC4=C3[C@@H](c3ccc(N(C)C)cc3)C[C@@]21C
active: [1] 1.87 µM | [2] 1.18 µM | [3] 0.526 µM | [4] 0.662 µM | [5] 1.48 µM | [18] 0.372 µM | [7] 0.264 µM | [8] 1.18 µM | [9] 0.469 µM | [10] 0.743 µM | [11] 4.18 µM | [12] 4.18 µM | [13] 2.35 µM | [14] 0.418 µM | [15] 3.72 µM | [20] 0.187 µM | [16] 0.743 µM | [17] 2.64 µM

CCC1(C)CC(=O)NC1=O (stereo unspecified)
active: [8] 1.18 µM
not listed: [3] | [5] | [6] | [10] | [13] | [17] | [19]
inactive: all other assays above

NC(=O)OCC(COC(N)=O)c1ccccc1
active: [20] 5.9 µM
not listed: [3] | [5] | [11] | [12] | [13] | [18] | [19]
inactive: all other assays above

Cn1c(=O)c2[nH]cnc2n(C)c1=O
active: [20] 23.5 µM
not listed: [3] | [5] | [6] | [12] | [15] | [16] | [19]
inactive: all other assays above

CC(C)C(=O)Nc1ccc([N+](=O)[O-])c(C(F)(F)F)c1
active: [1] 6.62 µM | [2] 8.33 µM | [3] 13.2 µM | [4] 6.62 µM | [6] 3.32 µM | [18] 3.32 µM | [7] 0.935 µM | [9] 13.2 µM | [10] 7.43 µM | [11] 8.33 µM | [14] 1.87 µM | [20] 1.66 µM | [16] 3.72 µM
inactive: [8] | [17]

CS(=O)(=O)CCNCc1ccc(-c2ccc3ncnc(Nc4ccc(OCc5cccc(F)c5)c(Cl)c4)c3c2)o1
active: [1] 4.69 µM | [2] 1.18 µM | [3] 6.62 µM | [4] 3.32 µM | [6] 0.0743 µM | [18] 0.372 µM | [7] 10.5 µM | [8] 20.9 µM | [9] 4.69 µM | [10] 1.48 µM | [19] 11.8 µM | [11] 16.6 µM | [12] 18.7 µM | [13] 26.4 µM | [14] 0.264 µM | [20] 0.166 µM | [16] 18.7 µM | [17] 18.7 µM

CC1(C)O[C@H]2CC(=O)OC[C@]23[C@H]2CC[C@@]4(C)[C@H](c5ccoc5)OC(=O)[C@H]5O[C@]54[C@]2(C)C(=O)C[C@@H]13
not listed: [4] | [5] | [6] | [12]
inactive: all other assays above

COc1cc2nc(N3CCN(C(=O)c4ccco4)CC3)nc(N)c2cc1OC
active: [1] 10.5 µM | [2] 9.35 µM | [4] 8.33 µM | [18] 7.43 µM | [7] 9.35 µM | [9] 7.43 µM | [10] 8.33 µM | [13] 20.9 µM | [14] 8.33 µM | [20] 20.9 µM | [16] 26.4 µM

Source: PubChem BioAssay (NCATS)
